Source: PubChem BioAssay (NCI)
This is part of a sample that, as a whole, favours compounds with a hit. Of some 83,000 tested, about 20% had one in any assay.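 Values shown are percent growth following 48 h exposure of cells in 96-well plates to a single concentration of compound; below 10 was considered active.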 A number with no mark means an inactive call. The source made the active and inactive calls.

test system: MOLT-4 leukemia; assay: NCI-60 one-dose screen, 48 h (100 = growth as untreated, 0 = no growth, -100 = all killed); settings: 10 µM unless noted

| SMILES | growth |
| --- | --- |
| OC(c1ccccc1)(c1ccccc1)c1ccccc1-c1ccccc1 | 84% |
| Clc1ccc(-c2nc(-c3c[nH]c4ncccc34)cs2)cc1 | 98.1% [100 µM] |
| CC(=O)c1cc(-c2ccccc2N)n(-c2ccc3c(c2)OCO3)c1C | 16.1% |
| CC1O[C@@H]2C[C@@](O)([C@H]1O)n1c3ccccc3c3c4c(c5c6ccccc6n2c5c31)C(=O)NC4=O (stereo partly drawn) | 10.5% |
| COC(=O)/C(CCC=C(C)C)=C1\[C@@H](OC(C)=O)C[C@@]2(C)[C@H]1CC(=O)[C@H]1[C@@]3(C)CCC(N4CCCC4)[C@@H](C)[C@@H]3CC[C@@]12C (stereo partly drawn) | 9.72% (active) |
| CN(C)c1ccc(/C=C2/C=C(c3ccccc3)OC2=O)cc1 | 49.7% |
| COc1cc(-c2nc3occn3c2-c2ccnc(NCCCNS(=O)(=O)c3ccccc3)n2)ccc1F | 11% |
| O=C(Nc1ccccc1)c1sc(-c2ccccc2)cc1O | 95.2% |
| CCOC(=O)c1c2c(n3c1NCC3)-c1ccccc1C2=O | 87.8% |
| C/C(=N\Nc1nc(C)cs1)c1cc2ccccc2o1 | 85.9% |
| CCOC(=O)C1=C(c2ccccc2)N=c2s/c(=C/c3ccc(Br)cc3)c(=O)n2C1c1ccc(O)cc1 (stereo not drawn) | 68% |
| COc1ccc(C2CC(c3ccc(Nc4nc(Nc5ccc(F)cc5)nc(Nc5ccc(F)cc5)n4)cc3)=NN2C(C)=O)cc1 (stereo not drawn) | 34.6% |
| c1ccc2cc(Cn3c[n+](Cc4ccc5ccccc5c4)c4ccccc43)ccc2c1 | -27.1% (active) |
| CN1CCN(c2ccc3c(c2)nc(NNC(=O)c2cnccn2)c2cccn23)CC1 | 13.9% |
| Cc1cc(C)c(-c2c(O)c(Br)c(-c3c(C)cc(C)c(Br)c3C)c(O)c2Br)c(C)c1Br | 28.9% |
| CCCCCCCCCCCCCCCCCCOc1ccccc1CC(=O)NCC[N+]1(C)CCOCC1 | 14.6% |
| O=C(/C=C/c1cccc(Cl)c1)c1cccc(OCCCCOc2cccc(C(=O)/C=C/c3cccc(Cl)c3)c2)c1 | 89% |
| Cc1ccc(-c2nc(C#N)c(S(=O)(=O)NCCO)o2)cc1 | 19.8% |
| NC(=O)c1ccc(NC(=O)c2oc3ccccc3c2-c2cnn(-c3ccccc3)c2)cc1 | 61.2% [50 µM] |

| SMILES | growth |
| --- | --- |
| O=C(CBr)CN1C(=O)c2ccccc2C1=O | 104% |
| CCN(CC)c1ccc(/C=C\c2cc(C)c3cc(C)ccc3n2)cc1 | 40.2% |
| C=CCN=C(N)SCCCCCCSC(N)=NCC=C | 81.8% |
| Clc1nn2c(Cn3cnc4c(NCc5ccccc5)ncnc43)nnc2c2ccccc12 | 26.5% |
| CCOC(=O)c1ccc2c(c1)c1c(C)c3ccncc3c(C)c1n2C | 8.03% (active) |
| CCCCCCCCn1ccc2cc(NC(=O)Cn3cc(CN4CCCCCC4)nn3)ccc21 | -27.5% (active) |
| N#CC(C#N)N=Nc1ccc(Cl)cc1Cl | 75.5% |
| Brc1ccc(-c2cnc3nonc3n2)cc1 | 37.5% |
| COc1cccc(C(=O)OCC(O)C(=O)NC23CC4CC(CC(C4)C2)C3)c1 (stereo not drawn) | 95.4% |
| Cc1cc(C)cc(Nc2ccc([N+](=O)[O-])c(NCCN3CCOCC3)n2)c1 | 10.3% |
| O=C(Nc1cccnc1Nc1ccc(Cl)cc1)c1cn(Cc2ccc(F)cc2)nn1 | 106% |
| Cn1c(=O)c2c(c3ccccc31)OC(N)=C(C#N)C21C(=O)c2ccccc2C1=O | 112% |
| COc1cccc(/C=C2\COc3ccc(O)cc3C2=O)c1 | 40.2% |
| CCc1cccc(Sc2cc(C(=O)N3Cc4ccc(OCCN(C)C)cc4C3)ccc2O)c1 | 25% |
| C=C(CN1CC=CCC1)[C@@H]1CC[C@]2(CO)CC[C@]3(C)[C@H](CC[C@@H]4[C@@]5(C)CC[C@H](O)C(C)(C)[C@@H]5CC[C@]43C)[C@@H]12 | 86.5% |
| COc1ccc(/C(C)=C(\c2ccc(Cl)cc2)c2ccc(OCCN3CCCC3)cc2)cc1 | 23.4% |
| CC/C(Cc1ccccc1)=C(\c1ccc(OCCN2CCCCCC2)cc1)c1ccc(OC(=O)NCc2ccccc2)cc1 | 42.6% |
| N=c1sc(Cc2cc(Cl)ccc2Cl)cn1CC(=O)c1ccccc1 | 49.8% |
| Cc1cc(C(=O)Nc2cc(Nc3ncccc3-c3ncnc4nc[nH]c34)ccc2F)cc(C(F)(F)F)c1 | 47.2% |
